Test results from PubChem BioAssay AID1561 (National Center for Advancing Translational Sciences (NCATS), 2009).
Active and inactive are the calls of the source. Calls come from the whole dose curve; as a rule, active = well fitted curve in the direction sought with a large enough effect; inactive = no such curve, though single readings can be large or run the other way.

Test: Secondary Assay for lipid storage modulators. Cytotoxcity
Settings: Drosophila S3 cells viability, CellTiter-Glo luminescence, 24 h; series mostly up to 46.1 µM
From the text: NIH Molecular Libraries Probe Production Centers Network [MLPCN] NIH Chemical Genomics Center [NCGC] MLPCN Grant: TBA Assay Submitter (PI): Beller, Mathias; Max-Planck-Institut fur Biophysikalische Chemie, Germany. NCGC Assay Overview: Storing lipids as a reservoir for energy or the anabolism of elementary metabolites is a common feature of probably all cells and is conserved from bacteria to humans. The universal cellular lipid storage organelle is the so-called lipid storage droplet (LD). Although ubiquitous, LDs share a simple structure composed of a hydrophobic core that harbors the storage lipids, which is shielded by a droplet-specific phospholipid monolayer to which proteins are attached. The current model of LD biogenesis involves an incorporation of the lipid core into the membrane leaflets of the endoplasmic reticulum (ER) followed by a subsequent budding-like maturation of a LD, which ultimately pinches off. Once released, LD volume can increase by localized lipogenesis or fusion of existing droplet. Storage lipids are re-mobilized enzymatically by lipase activity. […]
Assay Protocol Summary: Cytotoxcity assay was performed with embryonic Drosophila S3 cells (Bloomington Drosophila Genomics Resource Center [DGRC]). […] Luminescence was detected on the Perkin Elmer ViewLux.
With `COC(=O)c1ccccc1NC(=O)c1ccc(F)cc1` the outcome was “inactive”.
